Laboratory results as given in ChEMBL document CHEMBL3988442, “University of Dundee, Small-Polar-MMV Screening Library” (2021).

Target: T1, Aspartate--tRNA(Asp/Asn) ligase (Mycobacterium tuberculosis (strain ATCC 25618 / H37Rv)) (UniProt P9WFW3); further: in the data most compounds retested in dose-response had high values
T1 sequence (whole entry): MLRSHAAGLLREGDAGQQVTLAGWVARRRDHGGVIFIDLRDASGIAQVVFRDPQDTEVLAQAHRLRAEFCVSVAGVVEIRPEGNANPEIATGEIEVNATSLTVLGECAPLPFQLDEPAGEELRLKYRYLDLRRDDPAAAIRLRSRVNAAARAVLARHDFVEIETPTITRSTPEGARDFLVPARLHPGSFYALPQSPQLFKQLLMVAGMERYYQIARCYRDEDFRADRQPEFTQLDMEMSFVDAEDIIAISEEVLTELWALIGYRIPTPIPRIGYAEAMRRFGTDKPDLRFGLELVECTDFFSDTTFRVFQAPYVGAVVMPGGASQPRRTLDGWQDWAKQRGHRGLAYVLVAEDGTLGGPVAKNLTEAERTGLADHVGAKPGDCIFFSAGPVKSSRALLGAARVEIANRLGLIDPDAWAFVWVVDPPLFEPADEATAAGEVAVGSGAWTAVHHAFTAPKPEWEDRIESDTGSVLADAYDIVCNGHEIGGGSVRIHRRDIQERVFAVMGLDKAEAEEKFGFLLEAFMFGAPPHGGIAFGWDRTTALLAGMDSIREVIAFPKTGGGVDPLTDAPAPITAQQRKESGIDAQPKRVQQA
Assay: Assay for Asp RNA synthetase-1 from Mycobacterium tuberculosis
Type: functional
Parameters: scale not given: direction of the effect not stated beside the values
Conditions: 30 µM

Compound | Percent Effect
COCC1CC2(CCN(C(=O)c3cc(C)oc3C)CC2)CN1C(C)C (stereo not given) | -2.27%
Cc1nn(C)c(N2CCOCC2)c1CNC(C)c1cccnc1 (stereo not given) | -8.69%
Fc1cc(CNCc2ccc3c(c2)CCO3)ccc1N1CCOCC1 | -1.01%
CCCc1n[nH]c(C2CN(C(=O)c3ccco3)CCO2)n1 (stereo not given) | -0.955%
Cn1c(C2CC2)nc2c1CCN(CCOc1ccc(C#N)cc1)C2 | 3.25%
Cc1ccc(N2CCCC(NCc3ccsc3)C2)nn1 (stereo not given) | 4.57%
CCN(C(=O)CS(=O)(=O)Cc1cc(Cl)c2c(c1)OCCCO2)C1CC1 | -0.343%
COCC(=O)N1CCC2(CC1)CC(CC(=O)NC1CC1)c1ccccc12 (stereo not given) | -1.39%
COc1ccc(CN2CCC3(CC(Nc4ccncn4)C3)C2)c(OC)c1 (stereo not given) | -0.368%
Cc1cccc(CCC(=O)N2CCOCC2c2c(C)n[nH]c2C)c1 (stereo not given) | 3.91%
COc1ccccc1S(=O)(=O)Nc1ccc2c(C(=O)O)c[nH]c2c1 | 3.46%
CCc1nc(C2CCCN2Cc2nc(CCOC)no2)no1 (stereo not given) | 5.05%
CCn1nc(C)c2ncnc(NCC(=O)N3CCOCC3)c21 | -3.08%
Cc1cc(C2CCCN(C(=O)c3ccc(C)[nH]c3=O)C2)n[nH]1 (stereo not given) | -1%
Cc1nc(CN2C(=O)CC[C@H]3[C@@H]2CCN3C(=O)c2ccsc2)cs1 | -4.11%
NC(=O)NCC(=O)N1C[C@H]2CC[C@@H]1CN(Cc1ccccc1)C2 | 15.6%
Cc1nc(CN(C)C2CCN(CC(=O)N3CCOCC3)C2)no1 (stereo not given) | 5.36%
Cc1ccc(-c2cc(CNC(=O)N3CCOC(C)C3)on2)cc1 (stereo not given) | 0.699%
O=C(c1ccnnc1)N1C[C@@H]2CC[C@H](Oc3cccc(F)c3)[C@@H]2C1 | 3.77%
CC(C)(C(=O)NCC1CC1)c1ccccc1F | -1.98%

Compound | Percent Effect
COc1ccccc1OCCC(=O)N1CCCC1Cn1cc(C)cn1 (stereo not given) | -0.922%
COc1cc(CN(C)C(=O)NCCC2CCCO2)ccc1SC (stereo not given) | -3.98%
Cc1oncc1C(=O)N1CCC2(CC1)CC(c1ccccc1)C(=O)N2C (stereo not given) | -1.78%
CNc1nc(CNC(=O)Nc2cccc(-c3nnco3)c2)cs1 | 2.65%
O=C(CCCNC(=O)C1CC1)Nc1cnn(-c2ccccc2Cl)c1 | -4.78%
OC[C@H]1CC[C@]2(CC1)CN(Cc1ccccn1)Cc1ccccc1O2 | 0.104%
O=C(c1ccc(NC2CC2)nc1)N1CCCC(n2cccn2)C1 (stereo not given) | -1.7%
Nc1nccc(N2CCCC(CO)(CCOc3ccccc3)C2)n1 (stereo not given) | 9.3%
CN1CC(c2ccccc2)CC12CCN(C(=O)c1c(Cl)cnn1C)CC2 (stereo not given) | -1.22%
Cc1nnc(N2CCC(CNC(=O)OC(C)(C)C)CC2)c(C#N)c1C | -0.115%
CN(C)CCOCC1CN(Cc2ccsc2)Cc2ccnn2C1 (stereo not given) | -0.625%
CN(Cc1ccc2c(c1)OCCO2)C(=O)Cn1ccccc1=O | -7.28%
COc1cccc(COCC(=O)N2CCN(CC(C)(C)O)CC2)c1 | -1.7%
Cc1cnn(CC2CCCN2CCCc2nc3ccccc3o2)c1 (stereo not given) | 1.34%
CCOCC1CN(C(=O)c2cccn2C)Cc2cnn(CC3CC3)c21 (stereo not given) | 5.55%
O=C(Cc1ccsc1)N1CCn2cc(CN3CCCC3)nc2C1 | -0.684%
CC(OCC(F)(F)F)C(=O)Nc1ccc(-n2cncn2)nc1 (stereo not given) | -0.432%
Cc1cc(C)n(C2CN(CC(O)COc3ccc(F)cc3)C2)n1 (stereo not given) | -0.121%
Cc1nn(C)c(N(C)C)c1CNCCCN(C)S(C)(=O)=O | -6.1%
CCS(=O)(=O)N1CCC2(CC1)CN(Cc1ccccn1)C(=O)CO2 | 0.198%

Target: Shiga toxin 2 (Escherichia coli O157:H7) (UniProt P09385+P09386)
Assay: E. coli 0.157:H7 Shiga Toxin SOP - stx2 screening assay
Type: functional
Parameters: scale not given: direction of the effect not stated beside the values
Conditions: 30 µM

Compound | Percent Effect
COCC1CC2(CCN(C(=O)c3cc(C)oc3C)CC2)CN1C(C)C (stereo not given) | -25.7%
Cc1nn(C)c(N2CCOCC2)c1CNC(C)c1cccnc1 (stereo not given) | 9.24%
Fc1cc(CNCc2ccc3c(c2)CCO3)ccc1N1CCOCC1 | -16.1%
CCCc1n[nH]c(C2CN(C(=O)c3ccco3)CCO2)n1 (stereo not given) | 8.05%
Cn1c(C2CC2)nc2c1CCN(CCOc1ccc(C#N)cc1)C2 | -7.77%
Cc1ccc(N2CCCC(NCc3ccsc3)C2)nn1 (stereo not given) | 10.6%
CCN(C(=O)CS(=O)(=O)Cc1cc(Cl)c2c(c1)OCCCO2)C1CC1 | 4.47%
COCC(=O)N1CCC2(CC1)CC(CC(=O)NC1CC1)c1ccccc12 (stereo not given) | 9.56%
COc1ccc(CN2CCC3(CC(Nc4ccncn4)C3)C2)c(OC)c1 (stereo not given) | -11.8%
Cc1cccc(CCC(=O)N2CCOCC2c2c(C)n[nH]c2C)c1 (stereo not given) | -16.7%
COc1ccccc1S(=O)(=O)Nc1ccc2c(C(=O)O)c[nH]c2c1 | 12.9%
CCc1nc(C2CCCN2Cc2nc(CCOC)no2)no1 (stereo not given) | -11.9%
CCn1nc(C)c2ncnc(NCC(=O)N3CCOCC3)c21 | -16.4%
Cc1cc(C2CCCN(C(=O)c3ccc(C)[nH]c3=O)C2)n[nH]1 (stereo not given) | 3.9%
Cc1nc(CN2C(=O)CC[C@H]3[C@@H]2CCN3C(=O)c2ccsc2)cs1 | -2.73%
NC(=O)NCC(=O)N1C[C@H]2CC[C@@H]1CN(Cc1ccccc1)C2 | -8.55%
Cc1nc(CN(C)C2CCN(CC(=O)N3CCOCC3)C2)no1 (stereo not given) | 11.2%
Cc1ccc(-c2cc(CNC(=O)N3CCOC(C)C3)on2)cc1 (stereo not given) | 9.22%
O=C(c1ccnnc1)N1C[C@@H]2CC[C@H](Oc3cccc(F)c3)[C@@H]2C1 | -5.52%
CC(C)(C(=O)NCC1CC1)c1ccccc1F | -2.97%

Compound | Percent Effect
COc1ccccc1OCCC(=O)N1CCCC1Cn1cc(C)cn1 (stereo not given) | 29.9%
COc1cc(CN(C)C(=O)NCCC2CCCO2)ccc1SC (stereo not given) | -6.71%
Cc1oncc1C(=O)N1CCC2(CC1)CC(c1ccccc1)C(=O)N2C (stereo not given) | -15.3%
CNc1nc(CNC(=O)Nc2cccc(-c3nnco3)c2)cs1 | -22.3%
O=C(CCCNC(=O)C1CC1)Nc1cnn(-c2ccccc2Cl)c1 | -29.3%
OC[C@H]1CC[C@]2(CC1)CN(Cc1ccccn1)Cc1ccccc1O2 | 2.28%
O=C(c1ccc(NC2CC2)nc1)N1CCCC(n2cccn2)C1 (stereo not given) | 14.7%
Nc1nccc(N2CCCC(CO)(CCOc3ccccc3)C2)n1 (stereo not given) | -17.8%
CN1CC(c2ccccc2)CC12CCN(C(=O)c1c(Cl)cnn1C)CC2 (stereo not given) | 17%
Cc1nnc(N2CCC(CNC(=O)OC(C)(C)C)CC2)c(C#N)c1C | 34.8%
CN(C)CCOCC1CN(Cc2ccsc2)Cc2ccnn2C1 (stereo not given) | 3.55%
CN(Cc1ccc2c(c1)OCCO2)C(=O)Cn1ccccc1=O | -21.6%
COc1cccc(COCC(=O)N2CCN(CC(C)(C)O)CC2)c1 | 9.82%
Cc1cnn(CC2CCCN2CCCc2nc3ccccc3o2)c1 (stereo not given) | -14.6%
CCOCC1CN(C(=O)c2cccn2C)Cc2cnn(CC3CC3)c21 (stereo not given) | -5.56%
O=C(Cc1ccsc1)N1CCn2cc(CN3CCCC3)nc2C1 | -12%
CC(OCC(F)(F)F)C(=O)Nc1ccc(-n2cncn2)nc1 (stereo not given) | 13.4%
Cc1cc(C)n(C2CN(CC(O)COc3ccc(F)cc3)C2)n1 (stereo not given) | 19.1%
Cc1nn(C)c(N(C)C)c1CNCCCN(C)S(C)(=O)=O | -43.8%
CCS(=O)(=O)N1CCC2(CC1)CN(Cc1ccccn1)C(=O)CO2 | -10.6%
